Test results from the supplement of paper PMC6805474.

Columns and labels:
[1] = system: Schistosoma mansoni schistosomula (LE); experiment: XTT viability relative to DMSO control; higher = more viable (less active); details: 72 h; 10 µM
Description: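 XTT/PMS was then added for a further 24 h (72 h total) and A450 was read. % viability = (sample - heat-killed control)/(DMSO control - heat-killed control) x 100, from duplicate wells in two independent experiments.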

[2] = system: Schistosoma mansoni schistosomula (NMRI); experiment: phenotypic severity score (0-4); higher = more antischistosomal effect, active = 2 or more; details: 10 µM
[3] = system: Schistosoma mansoni schistosomula (Liberian); experiment: drug effect (1 - score/DMSO control score) (fraction); higher = more antischistosomal effect, active = 0.5 or more; extreme values may be limits of the assay; details: 10 µM
Summary of the method: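 Drug effect was calculated by comparing the mean score of the test wells with the mean score of the DMSO wells, and any negative value was set to zero. Duplicate wells of 50 Liberian-strain S. mansoni schistosomula, mechanically transformed from cercariae and pre-incubated at least 12 h, received 10 µM compound in Medium 199 with 5% FCS at 37 °C, 5% CO2, with 0.1% DMSO in the comparison wells. Visual scoring at 10× took place at 24, 48 and 72 h on a quarter-point scale from 3 (normal) to 0 (dead), and a plate counted only if its DMSO wells averaged at least 2.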
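Throughout, for phenotypic severity score (0-4): visual microscopic scoring of shape, motility and density changes versus 0.5% DMSO solvent controls, one point per descriptor, degeneracy or death scored 4, mean of duplicate wells.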

| Structure (SMILES) | XTT viability [1] [%] | phenotypic severity score ([2]; 24 h) | phenotypic severity score ([2]; 48 h) | phenotypic severity score ([2]; 72 h) | drug effect ([3]; 24 h) | drug effect ([3]; 48 h) | drug effect ([3]; 72 h) |
| --- | --- | --- | --- | --- | --- | --- | --- |
| Nc1nccc2ccc(-c3ccc4nccn4c3)cc12 | 41.1 | 4 (active) | 4 (active) | 4 (active) | 0.568 (active) | 0.778 (active) | 0.75 (active) |
| COc1cccc(-n2nnnc2S(=O)(=O)Cc2ccccc2)c1 | -7.15 | 4 (active) | 4 (active) | 4 (active) | 1 (active) | 1 (active) | 1 (active) |
| COc1nc2ccc(Br)cc2cc1[C@@H](c1ccccc1)[C@@](O)(CCN(C)C)c1cccc2ccccc12 | 7.23 | 2 (active) | 4 (active) | 4 (active) | 0.318 (inactive) | 0.8 (active) | 0.945 (active) |
| Cc1cc(C(=O)Nc2cnn(Cc3ccc(Cl)cc3Cl)c2)no1 | 91.7 | 0 (inactive) | 0 (inactive) | 0 (inactive) | 0.182 (inactive) | 0.1 (inactive) | 0.127 (inactive) |
| O=C(C1CCCCC1)N1CC(=O)N2CCc3ccccc3C2C1 (stereo not given) | 97.3 | 4 (active) | 4 (active) | 4 (active) | 0.3 (inactive) | 0.351 (inactive) | 0.556 (active) |
| CCNC(=O)C(C)Nc1nc(-c2cccnc2)nc2sc(C)c(C)c12 (stereo not given) | 81.9 | 0 (inactive) | 0 (inactive) | 0 (inactive) | < 0 (inactive) | < 0 (inactive) | 0.111 (inactive) |
| CCn1ncc2c(NC3CCOCC3)c(CNC(=O)c3ccnn3C)c(C)nc21 | 92.5 | 0 (inactive) | 0 (inactive) | 0 (inactive) | 0.05 (inactive) | 0.0811 (inactive) | 0.0303 (inactive) |
| CCS(=O)(=O)N(Cc1ccco1)Cc1cc2ccc(C)cc2nc1O | 55.5 | 0 (inactive) | 1 (inactive) | 0 (inactive) | 0.2 (inactive) | 0.333 (inactive) | 0.5 (active) |
| COc1ccc(Nc2ccccc2NC(=O)c2ccc(O)nc2)cc1 | 176 | 0 (inactive) | 0 (inactive) | 0 (inactive) | 0.182 (inactive) | 0.45 (inactive) | 0.4 (inactive) |
| CS(=O)(=O)c1cccc(-c2cnc3[nH]cc(-c4ccc(CCC(=O)O)cc4)c3c2)c1 | 86.9 | 0 (inactive) | 0 (inactive) | 0 (inactive) | 0.227 (inactive) | 0.6 (active) | 0.455 (inactive) |
| COc1cc(C2=NCCN2)ccc1-c1cn(-c2cccc(C3=NCCN3)c2)nn1 | 72.8 | 1 (inactive) | 0 (inactive) | 0 (inactive) | 0.25 (inactive) | 0.297 (inactive) | 0.394 (inactive) |
| O=C(NC1CCN(c2ccnc3ccccc23)C1)c1cccc(C(F)(F)F)c1 (stereo not given) | 103 | 0 (inactive) | 0 (inactive) | 0 (inactive) | 0.135 (inactive) | 0.556 (active) | 0.938 (active) |
| CC(C)(C)OC(=O)N1CCN(c2cc(-c3ccc(Oc4ccccc4)cc3)n[nH]2)CC1 | 66.1 | 0 (inactive) | 0 (inactive) | 0 (inactive) | 0.0526 (inactive) | 0.167 (inactive) | 0.25 (inactive) |
| O=C(Nc1nnc(-c2ccc(Cl)s2)o1)c1ccc(Cl)s1 | -3.4 | 2 (active) | 4 (active) | 4 (active) | < 0 (inactive) | < 0 (inactive) | < 0 (inactive) |
| CNc1nnc(Sc2cnn(-c3ccccc3)c(=O)c2Cl)s1 | -5.83 | 4 (active) | 4 (active) | 4 (active) | 1 (active) | 1 (active) | 1 (active) |
| CC(C)(C)n1nc(Cc2ccc(F)c(Cl)c2)c2c(N)ncnc21 | 98.7 | 0 (inactive) | 0 (inactive) | 0 (inactive) | 0.0811 (inactive) | 0.167 (inactive) | 0.188 (inactive) |
| c1ccc(Oc2ccc(-c3cc(CN4CCOCC4)[nH]n3)cc2)cc1 | 85.9 | 0 (inactive) | 0 (inactive) | 0 (inactive) | 0.0455 (inactive) | 0.05 (inactive) | 0.158 (inactive) |
| Cc1noc(C)c1C(=O)N1CCCC(c2[nH]c3c(C)cccc3c2-c2ccncc2)C1 (stereo not given) | 67.5 | 4 (active) | 4 (active) | 4 (active) | 0.35 (inactive) | 0.5 (active) | 0.778 (active) |

| Structure (SMILES) | XTT viability [1] [%] | phenotypic severity score ([2]; 24 h) | phenotypic severity score ([2]; 48 h) | phenotypic severity score ([2]; 72 h) | drug effect ([3]; 24 h) | drug effect ([3]; 48 h) | drug effect ([3]; 72 h) |
| --- | --- | --- | --- | --- | --- | --- | --- |
| CC1CCCCN1C(=O)NCCc1coc(-c2ccc(F)cc2)n1 (stereo not given) | 131 | 1 (inactive) | 0 (inactive) | 0 (inactive) | 0.0909 (inactive) | 0.25 (inactive) | 0.236 (inactive) |
| CC(=O)N1CCc2cc3nc(C)cc(C)c3cc21 | 112 | 0 (inactive) | 0 (inactive) | 0 (inactive) | 0.2 (inactive) | 0.111 (inactive) | 0.0625 (inactive) |
| Cc1nn2c(=O)c3c([nH]c2c1-c1ccc(Cl)cc1)CCCC3 | 101 | 0 (inactive) | 0 (inactive) | 0 (inactive) | 0.136 (inactive) | 0.2 (inactive) | 0.127 (inactive) |
| CCN(CC)CCCN1CCN(C(=O)c2cccc(-c3noc(C(F)(F)F)n3)c2)CC1 | 97.3 | 0 (inactive) | 0 (inactive) | 1 (inactive) | 0.2 (inactive) | 0.111 (inactive) | 0.25 (inactive) |
| Cc1cc(OCC(=O)Nc2ccc(C(C)C)cc2)n(C)c(=O)c1C#N | 82.3 | 0 (inactive) | 0 (inactive) | 0 (inactive) | 0.1 (inactive) | 0.0556 (inactive) | < 0 (inactive) |
| Cc1cc(Nc2ccncc2)n2nc(C)c(-c3ccccc3Cl)c2n1 | 64.9 | 0 (inactive) | 0 (inactive) | 0 (inactive) | 0.1 (inactive) | 0.135 (inactive) | 0.167 (inactive) |
| CNC1C(OC2C(OC3C(O)C(O)C(NC(=N)N)C(O)C3NC(=N)N)OC(C)C2(O)C=O)OC(CO)C(O)C1O (stereo not given) | 93 | 0 (inactive) | 0 (inactive) | 0 (inactive) | 0.182 (inactive) | 0.1 (inactive) | 0.0727 (inactive) |
| N#CCN(CCCCN1CCN(c2ccc(F)cc2)CC1)C(=O)OCc1ccccc1 | 118 | 0 (inactive) | 0 (inactive) | 0 (inactive) | 0.0811 (inactive) | 0.111 (inactive) | 0.125 (inactive) |
| O=C(c1ccc(F)cc1)N(CCNc1ccccc1)c1ccccc1 | 126 | 1 (inactive) | 0 (inactive) | 1 (inactive) | 0.135 (inactive) | 0.167 (inactive) | 0.25 (inactive) |
| COC(=O)c1c(NC(=O)c2c(F)c(F)c(F)c(F)c2F)sc2c1CCCCC2 | 0.615 | 2 (active) | 4 (active) | 4 (active) | 1 (active) | 1 (active) | 1 (active) |
| COc1ccc(S(=O)(=O)Nc2ccc(CN3CCN(C(=O)c4cccc(C#N)c4)CC3)cc2)cc1 | 144 | 0 (inactive) | 0 (inactive) | 1 (inactive) | 0.1 (inactive) | 0.111 (inactive) | 0.188 (inactive) |
| COc1ccccc1C(C)NCC(=O)Nc1cc(C(F)(F)F)ccc1Cl (stereo not given) | 67.7 | 0 (inactive) | 0 (inactive) | 0 (inactive) | 0.15 (inactive) | 0.135 (inactive) | 0.278 (inactive) |
| Nc1ncc(-c2ccc(C(F)(F)F)nc2)cc1-c1ccc(C(F)(F)F)nc1 | 79.3 | 0 (inactive) | 0 (inactive) | 0 (inactive) | 0.182 (inactive) | 0.15 (inactive) | 0.127 (inactive) |
| Nc1ncc(-c2cn[nH]c2)cc1-c1nc2cc(Cl)cnc2[nH]1 | 94.4 | 0 (inactive) | 0 (inactive) | 0 (inactive) | < 0 (inactive) | < 0 (inactive) | 0.0556 (inactive) |
| CNC(=O)CNc1nc(-c2ccccn2)nc2scc(-c3ccccc3)c12 | 90 | 0 (inactive) | 0 (inactive) | 0 (inactive) | 0.105 (inactive) | 0.111 (inactive) | 0.125 (inactive) |
| Nc1ncnc2c1ncn2C[C@@H](O)[C@@H](O)C(=O)O | 63.7 | 0 (inactive) | 0 (inactive) | 0 (inactive) | 0.1 (inactive) | 0.189 (inactive) | 0.222 (inactive) |
| FC(F)(F)c1cnc(Sc2nnc(-c3ccncc3)o2)c(Cl)c1 | 74 | 0 (inactive) | 1 (inactive) | 2 (active) | 0.459 (inactive) | 0.778 (active) | 0.938 (active) |
